# Source: PubChem BioAssay
# Experiment: HepG2 liver cancer cell viability effects, profiling panel, resazurin fluorescence, 24 h, PK04 Diversity Set (AID 1172); also: test concentration not given here
# Details: higher = more signal
row,Structure (SMILES),z-score
1,CN(C)C(=O)[C@@]1(CCS(=O)(=O)c2ccccc2)N=C(c2ccc(OCCCO)cc2)O[C@H]1c1ccccc1CN=[N+]=[N-],1.01
2,Cc1ccc(S[C@]2(C(=O)NCc3ccccc3)CC(=O)N(C3Cc4ccccc4C3)[C@@H]2c2ccc(CO)cc2I)cc1,-0.0974
3,C=C(C)[C@@H]1CC=C(C(O)C2C=CC3C(=O)N(C4CCCCC4)C(=O)C3N2Nc2ccc(OC)cc2)CC1 (some centres not stated),0.14
4,CC(C)(C)N1CC=CC23O[C@@H]4C=CCCOC(=O)C4[C@H]2C(=O)N(CCCO)[C@@H]3C1=O (some centres not stated),-0.884
5,CN(C)C(=O)[C@]1(Cc2ccccc2N=[N+]=[N-])N=C(c2ccc(OCCCO)cc2)O[C@@H]1c1ccccc1CN=[N+]=[N-],2.37
6,COC(=O)[C@@]1(Cc2ccc(OC)cc2)[C@H]2c3cc(C(=O)N4CCCC4)n(Cc4ccc(C)o4)c3C[C@H]2CN1C(=O)c1ccccc1,-6.47
7,[N-]=[N+]=NCc1ccccc1C[C@]1(C(=O)NCCN2CCOCC2)N=C(c2ccc(OCCCO)cc2)O[C@H]1c1ccccc1,0.383
8,CCCCCCC#C[Si](O[C@H](c1ccccc1)c1cn(Cc2cccc(Cl)c2)nn1)(C(C)C)C(C)C,0.809
9,COCCOC(=O)N1C(=O)[C@@]2(c3cc(C#CC4(O)CCCCCC4)ccc31)[C@H](C(=O)N1CCN(c3ncccn3)CC1)[C@H]1C(=O)O[C@H](c3ccccc3)[C@H](c3ccccc3)N1[C@@H]2c1ccc(O)cc1,-0.597
10,COc1ccc(C(=O)Nc2ccc3c(c2)[C@]2(O[C@@H](CCO)[C@H]([Si](C)(C)c4ccc(OC)cc4)[C@H]2C)C(=O)N3Cc2ccccc2)cc1,-1.9
11,COc1ccc([Si](C)(C)[C@@H]2[C@@H](CCO)O[C@]3(C(=O)N(Cc4ccccc4)c4ccc(N5CCCCC5=O)cc43)[C@H]2C)cc1,-1.62
12,C#CCNS(=O)(=O)N(C)C,0.175
13,COCCCNC(=O)[C@]1(CCS(=O)(=O)c2ccccc2)N=C(c2ccc(OCCCO)cc2)O[C@@H]1c1ccccc1,0.484
14,CC(=O)NCCCC[C@@H]1NC(=O)[C@@H]2C[C@H](C(=O)NCCCC[N+](C)(C)C)[C@H](c3cccc(OCCO)c3)N2C1=O,-0.44
15,CCCC[C@@H](O)C1=C(COc2ccccc2)Cn2c(=O)n(-c3ccccc3)c(=O)n2[C@H]1CO,-0.196
16,C=CCOC(=O)[C@H]1[C@@H]2C(=O)O[C@@H](c3ccccc3)[C@@H](c3ccccc3)N2[C@@H](c2ccc(OCCOC(=O)[C@H]3C[C@H]4C(=O)N[C@@H](CCCCN(C)C)C(=O)N4[C@H]3c3ccc(O)cc3)cc2)[C@]12C(=O)Nc1ccccc12,0.569
17,C=CCNC(=O)[C@H]1[C@@H]2C(=O)O[C@@H](c3ccccc3)[C@@H](c3ccccc3)N2[C@@H](c2ccc(OCCO)cc2)[C@]12C(=O)N(C(=O)OCCOC)c1ccc(C#CC3=CCCCC3)cc12,0.293
18,COC(=O)[C@@]1(Cc2ccccc2)[C@H]2c3cc(C(=O)N4CCCC4)n(Cc4ccc(OC(F)(F)F)cc4)c3C[C@H]2CN1C(=O)c1ccccc1,-1.22
19,COc1ccc([Si](C)(C)[C@H]2[C@H](CCn3cc(CCO)nn3)O[C@@]3(C(=O)N(Cc4cccc(N5C(=O)c6cccc7cccc5c67)c4)c4ccccc43)[C@@H]2C)cc1,-2.74
20,COC(=O)[C@@]1(Cc2ccc(F)cc2)[C@H]2c3cc(C(=O)N4CCCC4)n(Cc4ccccc4)c3C[C@H]2CN1C(=O)c1ccccc1,0.155
21,CCC[C@@H]1C[C@@]1(CCC)[C@@H](NC(=O)c1ccco1)c1ccc(Cl)cc1,1.6
22,C[C@@]1([C@@H](NC(=O)c2cccs2)c2ccc(-c3ccccc3)cc2)C[C@H]1C1CCCCC1,0.133
23,O=C1O[C@H](c2ccccc2)[C@H](c2ccccc2)N2[C@H]1[C@@H](C(=O)N1CCN(c3ncccn3)CC1)[C@]1(C(=O)Nc3ccc(C#CCCO)cc31)[C@H]2c1ccccc1OCCO,-0.141
24,C=C(COC)C(=O)CC[C@H](OC(=O)c1ccccc1-c1ccccc1C(=O)O)c1ccc(CO)o1,-0.45
25,COCC(=C=CC[C@@H](O)c1ccccc1OCCO)C[C@@H](O)c1ccccn1,-0.415
26,COC(=O)C(CC#Cc1ccc2c(c1)[C@]1(C(=O)N2)[C@H](c2ccc(OCCO)cc2)N2[C@H](c3ccccc3)[C@H](c3ccccc3)OC(=O)[C@H]2[C@@H]1C(=O)O)C(=O)OC,0.669
27,COCCCNC(=O)[C@]1(Cc2ccccc2CN=[N+]=[N-])N=C(c2ccc(OCCCO)cc2)O[C@@H]1c1ccccc1CN=[N+]=[N-],-0.504
